Assay results reported in PubChem BioAssay AID2289 (National Center for Advancing Translational Sciences (NCATS), 2010).
Among all 340,000 compounds or so, about 3,300 (0.97%) were called active. Inconclusive results (about 9%) are left out. The call rests on the fitted dose curve; in most records, active means well fitted inhibition curve with a large enough effect; inconclusive means small, poorly fitted or top-dose-only effect, or effect the other way; inactive means flat fitted curve, though single readings scatter. Some of the results follow.

Assay: qHTS Assay for Modulators of miRNAs and/or Inhibitors of miR-21; further: nearly all actives have a fitted effect of over 55% in size
Conditions: HeLa miR-21-FLuc reporter, luciferase luminescence, 48 h; actives lower the signal
In short: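 HeLa cells stably expressing CMV-driven firefly luciferase with a downstream miR-21 binding sequence, endogenously expressing miR-21, were treated with titrations (up to about 40uM final) for 48 hours at 37 degree Celsius. Luciferase luminescence was read after lysis.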
Potency means the concentration at half of the fitted maximal effect.

Potency, active:
COc1ccc(-c2cc(C(=O)N3CCCC3)no2)cc1OC 5.85 µM
COc1ccc(-c2cc(C(=O)N3CCCCCC3)no2)cc1OC 16.5 µM
COc1ccc(-c2cc(C(=O)N3CCCCC3)no2)cc1OC 7.36 µM
Cc1ccc(/C=C/C(=O)Nc2ncc(C)s2)o1 1.04 µM
Cc1csc(NC(=O)/C=C/c2ccc(C)o2)n1 5.21 µM
CCOC(=O)C(C)On1c(-c2ccc(Cl)cc2)nc2ccc([N+](=O)[O-])cc21 (stereo not given) 3.69 µM
O=C(Nc1ccccc1-c1ccccc1)c1cnccn1 13.1 µM
O=C(Nc1ccccc1-c1ccccc1)c1ccc(=O)[nH]n1 14.7 µM
Cn1ccc(C(=O)Nc2ccc(Br)cc2Br)n1 0.521 µM
Cc1ccc(NC(=O)c2cnccn2)c(Br)c1 5.85 µM
CN(C)CCCN(C(=O)c1sc2ccccc2c1Cl)c1nc2ccc(F)cc2s1 9.27 µM
CN(C)CCCN(C(=O)c1ccc2c(c1)OCCO2)c1nc2ccccc2s1 18.5 µM
O=C(c1ccc2c(c1)OCCO2)N(Cc1cccnc1)c1nc2ccc(F)cc2s1 4.14 µM
CCc1ccc2nc(N(Cc3cccnc3)C(C)=O)sc2c1 16.5 µM
Cc1cc(C)nc(SCc2csc(-c3ccccc3)n2)n1 1.65 µM
COc1ccccc1NS(=O)(=O)c1cccc(NC(=O)c2cc3ccccc3oc2=O)c1 4.65 µM
COc1ccc(S(=O)(=O)Nc2ccccc2OC)cc1NC(=O)c1cc2ccccc2oc1=O 6.56 µM
COc1ccc(Cl)cc1NC(=O)Cn1ccn(Cc2ccc(C)cc2)c(=O)c1=O 7.36 µM
O=C(NCCCN1CCOCC1)c1cc(-c2cccs2)on1 16.5 µM
COCCNC(=O)c1cc(-c2cccc(Cl)c2)on1 4.14 µM
COCCNC(=O)c1cc(-c2cccs2)on1 13.1 µM
O=C(NCCN1CCOCC1)c1cc(-c2cccs2)on1 14.7 µM
O=C(NCCc1ccccc1)c1nc(-c2cccs2)no1 11.7 µM
COc1cc(/C=N/n2cnnc2)ccc1OCc1ccccc1 18.5 µM
COc1cc(/C=N/n2cnnc2)ccc1OCc1ccc(C)cc1 4.14 µM
Cc1n[nH]c(=S)n1/N=C/c1ccccc1OCc1ccc(Cl)cc1 14.7 µM
COc1cc(/C=N/n2c(C)n[nH]c2=S)ccc1OCc1ccccc1 6.56 µM
Cc1n[nH]c(=S)n1/N=C/c1ccc(OCc2ccc(Cl)cc2Cl)cc1 16.5 µM
Cc1cc(C)cc(NC(=O)c2cc(CN3CCCC3)on2)c1 11.7 µM
CCOC(=O)c1cccc(NC(=O)c2cc(CN3CCCC3)on2)c1 2.33 µM
COc1ccc2c(Sc3ccccc3)c(C(=O)NCCc3ccc(Cl)cc3)[nH]c2c1 0.464 µM
O=C(NCCc1ccccc1)c1cccc([N+](=O)[O-])c1 8.26 µM
O=C(NCCc1ccccc1)c1ccc(Cl)cc1[N+](=O)[O-] 8.26 µM
N#Cc1ccc(C2N=C(c3ccccc3)NO2)cc1 (stereo not given) 0.585 µM
COc1ccc(C2N=C(c3ccccc3)NO2)cc1OC (stereo not given) 5.21 µM
Clc1ccc(OCc2noc(-c3ccsc3)n2)c(Cl)c1 4.14 µM
COc1ccccc1-c1nc(COc2ccc(Cl)cc2Cl)no1 7.36 µM
COc1ccccc1/C=C/C=N/n1c(-c2ccccn2)n[nH]c1=S 8.26 µM
CCOC(=O)c1c(C)oc2cc(Cl)c(O)c(CN(C)C)c12 14.7 µM
C/C(=N/NC(=O)c1ccc(Br)o1)c1ccc(C)o1 10.4 µM
O=C(N/N=C/c1ccc(Br)cc1)c1ccc(Br)o1 3.29 µM
COc1cccc(-c2noc(COc3ccccc3Cl)n2)c1 16.5 µM
COc1ccccc1OCc1nc(-c2cccc(C)c2)no1 6.56 µM
Cc1ccc(OCc2nc(-c3ccccc3)no2)cc1 5.21 µM
CSc1nc(O)c(/C=C2\C=Nc3ccccc32)[nH]1 16.5 µM
COc1cccc2c1C(=O)O/C2=C/c1ccc2c(c1)OCO2 0.233 µM
COc1ccc(/C=C2\OC(=O)c3c(OC)cccc32)cc1OC 2.93 µM
COc1cc(/C=C2\OC(=O)c3c(OC)cccc32)ccc1O 7.36 µM
COc1cccc(/C=N/NC(=O)c2cccc(N3CCCC3=O)c2)c1 5.85 µM
c1csc(-c2nc(N3CCCCC3)no2)c1 2.93 µM
Cc1ccc2c(c1)sc(=NC(=O)c1cccs1)n2C 0.0521 µM
CCOC(=O)c1sc(=NC(=O)c2cccs2)n(C)c1C 0.293 µM
CCOC(=O)c1sc(=NC(=O)c2ccccc2Br)n(C)c1C 1.04 µM
CCOC(=O)c1sc(=NC(=O)c2ccc(Cl)s2)n(C)c1C 0.233 µM
O=C(NC(N1CCOCC1)C(Cl)(Cl)Cl)c1ccco1 (stereo not given) 2.93 µM
O=C(CCc1ccc(S(=O)(=O)NC2CCCCC2)cc1)NCc1ccccn1 7.36 µM
Cc1cc(-n2c(SCc3ccccc3F)nc3[nH]ncc3c2=O)ccc1Cl 4.65 µM
O=c1c2c3c(sc2ncn1-n1cccc1)CCCCC3 11.7 µM
COc1ccc(OC)c2nc(-c3ccc4c(c3)OCO4)ccc12 0.736 µM
CC(=O)c1cc2c(C)c(C(=O)c3ccccc3)oc2cc1O 0.521 µM
Cc1c(C(=O)c2ccccc2)oc2ccc3ccccc3c12 2.93 µM
CCN(CC)S(=O)(=O)c1ccc(-c2cn3ccc(C)cc3n2)cc1 0.927 µM
Cc1cc(/C=C(\C#N)C(=O)Nc2ccccc2F)c(C)[nH]1 0.521 µM
Cc1ccccc1SCCNC(=O)c1ccccc1Br 16.5 µM
O=C(NCCSc1ccccc1)c1ccccc1Cl 1.65 µM
COC(=O)c1sc(NC(=O)COc2ccccc2)nc1C 7.36 µM
CCOC(=O)c1sc(Nc2ccccc2)nc1C 4.14 µM
COC(=O)c1sc(NC(=O)CSc2nnnn2C)nc1C 6.56 µM
CNc1nc(C)c(C(=O)OCc2ccccc2)s1 16.5 µM
CCOC(=O)c1sc(NC(=O)c2ccccc2OC)nc1C 0.261 µM
CCOC(=O)c1sc(Nc2ccccc2Cl)nc1C 4.65 µM
Cc1ccccc1/C=N/NC(=O)c1sccc1C 1.47 µM
Cc1ccccc1C(=O)N/N=C/c1ccsc1C 2.33 µM
O=C(c1cc(-c2ccc(Cl)cc2)on1)N1CCCC1 0.521 µM
c1ccc(-c2cc(-c3ccccc3)on2)cc1 1.04 µM
CCC1CCCCN1C(=O)c1cc(-c2ccc(Cl)c(Cl)c2)on1 (stereo not given) 7.36 µM
O=C(c1cc(-c2ccc(Cl)cc2)on1)N1CCCCCC1 1.47 µM
O=C(c1ccccc1-c1nc(-c2ccccc2)no1)N1CCCC1 18.5 µM
O=C(c1cc(-c2ccccc2)on1)N1CCCCCC1 3.29 µM
COc1ccccc1CCC(=O)Nc1ccc(C)cc1Cl 16.5 µM
Cc1ccc(Sc2ncccc2COC(=O)NC(C)C)cc1 16.5 µM
O=C1N=C(N2CCOCC2)S/C1=C\C=C/c1ccccc1 10.4 µM
Nc1ccccc1-c1nc2ccccc2s1 5.85 µM
Nc1ccc(-c2nc3ccccc3s2)cn1 1.47 µM
N#Cc1ccc(N2Cc3ccccc3C2=NC(=O)c2cccs2)cc1 8.26 µM
CCOC(=O)c1ccc(N2Cc3ccccc3C2=NC(=O)c2cccs2)cc1 3.29 µM
Cc1ccc2[nH]c3c(=S)nc[nH]c3c2c1 3.69 µM
Cc1cc(C(=O)N/N=C/c2cccc([N+](=O)[O-])c2)c(C)n1-c1ccccc1 6.56 µM
O=C(Nc1ccc(Cl)c(Cl)c1)c1ccccc1NC(=O)C1CC=CCC1C(=O)O (stereo not given) 6.56 µM
CC(C)c1ccc(NC(=O)c2ccccc2NC(=O)C2CC=CCC2C(=O)O)cc1 (stereo not given) 3.69 µM
CN(C)C=NC(=O)c1cc(C(=O)c2ccc(C(C)(C)C)cc2)c[nH]1 0.927 µM
Cn1c(CSc2ccccc2)c(C#N)c2ccccc21 14.7 µM
Cc1ccc(Nc2nc(/N=C/N(C)C)n[nH]2)cc1C 7.36 µM
Cc1ccc(Nc2nc(/N=C/NO)n[nH]2)cc1C 1.85 µM
COCn1c(COc2ccc3ccccc3c2)nc2ccccc21 2.07 µM
COCn1c(-c2ccc(OC)cc2)nc2ccccc21 3.69 µM
C=CCn1c(-c2ccc(N)cc2)nc2ccccc21 4.65 µM
O=C(c1cc(-c2ccccc2O)on1)N1CCCCCC1 2.07 µM
O=C(c1cc(-c2ccccc2O)on1)N1CCCCC1 0.826 µM
O=C(c1cc(-c2ccccc2O)on1)N1CCOCC1 13.1 µM
Cc1ccc2c(c1)NC(=O)CC(c1ccccc1)=N2 13.1 µM
CSc1ccc(/C=C/C(=O)c2c(O)cc(C)oc2=O)cc1 13.1 µM
Cc1ccc(NC(=O)CCCNC(=O)c2ccc(Cl)cc2)c(O)c1 16.5 µM
[O-]/[N+](=C\C=C\c1ccccc1)c1ccccc1 1.85 µM
CC(=O)Nc1ccc(C(=O)/C=C/c2ccc[nH]2)cc1 13.1 µM
